BH1578 lux ind: induces V. cholerae light production without autoinducers. V. cholerae BH1578 lux reporter, luminescence, 6 h. activation, % at 18.7 µM. 0.16% of 350,000 active. AID 588436; in the data active = activation mostly above about 9.7%, no sharp cut-off
Mtb FBA inh: Mtb fructose-bisphosphate aldolase inhibition. purified M. tuberculosis FBA, fluorescence read-out. inhibition, % at 1 µM. 2.3% of 360,000 active. P9WQA3;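 also: 0% = vehicle and 100% = reference inhibitor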
Target sequence (P9WQA3 whole entry, looked up): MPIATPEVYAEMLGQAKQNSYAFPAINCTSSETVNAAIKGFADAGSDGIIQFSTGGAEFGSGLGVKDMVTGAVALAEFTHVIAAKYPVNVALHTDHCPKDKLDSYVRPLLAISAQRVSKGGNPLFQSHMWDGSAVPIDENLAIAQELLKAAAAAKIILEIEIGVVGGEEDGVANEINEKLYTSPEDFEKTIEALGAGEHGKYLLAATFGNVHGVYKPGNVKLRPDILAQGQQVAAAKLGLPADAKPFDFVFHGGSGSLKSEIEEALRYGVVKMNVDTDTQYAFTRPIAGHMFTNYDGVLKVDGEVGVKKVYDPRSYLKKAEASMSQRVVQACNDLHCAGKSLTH
GDH-TPI counter-1: GDH-TPI coupled enzyme inhibition counter-screen; inhibition, % at 4.8 µM; 1.2% of 360,000 active; GDH-TPI coupled enzyme counterscreen, NADH absorbance; in the data active = inhibition above about 30%;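 also: 0% = DMSO wells and 100% = wells lacking the enzyme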
Mtb BioA inh: inhibitors of Mycobacterium tuberculosis BioA enzyme; purified M. tuberculosis BioA enzyme, plate reader; inhibition, % at 9.99 µM; 0.096% of 360,000 active; AID 602481; in the data active = inhibition above about 40%
Mtb FBA confirm: confirmation of M. tuberculosis fructose-bisphosphate aldolase inhibitors | 78% of 5,600 active | purified M. tuberculosis FBA, fluorescence read-out | shares compounds with Mtb FBA inh | AID 651616 | inhibition, % at 1 µM;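 also: 0% = vehicle wells and 100% = reference inhibitor wells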
GDH-TPI counter-2: GDH-TPI inhibition counter-screen for FBA inhibitors. shares compounds with Mtb FBA inh. GDH-TPI coupled enzyme counterscreen, fluorescence. inhibition, % at 1 µM. 81% of 5,600 active. AID 652141; in the data active = inhibition above about 10%
GDH-TPI DR: GDH-TPI dose response counter-screen for Mtb FBA | shares compounds with Mtb FBA inh | GDH-TPI coupled enzyme assay, fluorescence, artifact counterscreen | IC50, µM | 79% of 170 active | AID 652145; call rule not given here
An asterisk follows results filed as active. Shown are actives, neighbours in structure and some others; about 3% of the full set was active somewhere. Rule as the data show it, unless noted: active = inhibition above about 27%; inactive = the rest.

For O=C(N/N=C/c1c[nH]c2ccc(Br)cc12)c1ccn(Cc2ccc(Cl)cc2Cl)n1 the results were BH1578 lux ind inactive, Mtb FBA inh 3.0, GDH-TPI counter-1 15.4 and Mtb BioA inh -0.3.
`CCN(CC)c1ccc(C2NC(=O)c3ccccc3N2)cc1` (stereo unspecified) gave BH1578 lux ind inactive, Mtb FBA inh 22.7 and GDH-TPI counter-1 29.3.
For CC(C)c1ccc(/C=N/NC(=O)c2cccc(S(=O)(=O)N3CCOCC3)c2)cc1 the results were BH1578 lux ind inactive, Mtb FBA inh 3.8, GDH-TPI counter-1 3.1 and Mtb BioA inh -0.4.
Cc1ccc(S(=O)(=O)N2CCOCC2)s1 was read as BH1578 lux ind inactive, Mtb FBA inh 0.7, GDH-TPI counter-1 -7.0 and Mtb BioA inh -0.2.
`COc1ccc(-c2c(C)oc3c(CN4CCOCC4)c(O)ccc3c2=O)cc1OC` gave BH1578 lux ind inactive, Mtb FBA inh 17.6, GDH-TPI counter-1 8.6 and Mtb BioA inh 6.6.
Screening Cc1ccc2nc(-c3ccccn3)oc2c1 returned BH1578 lux ind -0.3, Mtb FBA inh 103.1*, GDH-TPI counter-1 17.3, Mtb BioA inh 1.7, Mtb FBA confirm 41.7* and GDH-TPI counter-2 30.4*.
Cc1cc2c(ncn2C)c(NS(=O)(=O)c2ccccc2Cl)c1C was read as BH1578 lux ind -2.1, Mtb FBA inh 3.4, GDH-TPI counter-1 -0.9 and Mtb BioA inh -1.6.
`COC(=O)c1cc(-c2c(C)oc3cc(O)ccc3c2=O)c(C)o1` gave BH1578 lux ind -0.7, Mtb FBA inh 75.9*, GDH-TPI counter-1 29.4, Mtb BioA inh 13.6, Mtb FBA confirm 29.1* and GDH-TPI counter-2 32.5*.
For N#Cc1ccc(/C=N/NC(=O)c2cc(-c3cccs3)nc3ccccc23)cc1 the results were BH1578 lux ind -1.0, Mtb FBA inh 9.4, GDH-TPI counter-1 15.5 and Mtb BioA inh -0.9.
Screening NS(=O)(=O)c1ccc(CNC(=O)c2cc(-c3cccs3)nc3ccccc23)cc1 returned BH1578 lux ind inactive, Mtb FBA inh 79.9*, GDH-TPI counter-1 12.0, Mtb BioA inh -1.7, Mtb FBA confirm 1.5 and GDH-TPI counter-2 2.1.
Screening COc1ccc(-c2oc3ccc(N4CCOCC4)cc3c2C#CCO)cc1 returned BH1578 lux ind -10.9, Mtb FBA inh 33.3*, GDH-TPI counter-1 47.1*, Mtb BioA inh -1.7, Mtb FBA confirm 47.7* and GDH-TPI counter-2 35.4*.
`Cc1ccccc1CNC(=O)c1ccccc1N` gave BH1578 lux ind 1.4, Mtb FBA inh 78.0*, GDH-TPI counter-1 5.4, Mtb BioA inh -0.9, Mtb FBA confirm active and GDH-TPI counter-2 191.2*.
COc1ccc2cc3cc(C(=O)NCCCN4CCc5ccccc5C4)sc3nc2c1 was read as BH1578 lux ind -0.3, Mtb FBA inh 26.8 and GDH-TPI counter-1 6.5.
`CCCOc1ccc2cc(C(=O)NCc3ccccc3)c(=O)oc2c1` gave BH1578 lux ind -1.2, Mtb FBA inh 44.4*, GDH-TPI counter-1 8.1, Mtb BioA inh -3.3, Mtb FBA confirm 50.4* and GDH-TPI counter-2 39.3*.
Screening COc1ccc(-c2cc(C(=O)NCC3CCCO3)c3cc(C(C)C)ccc3n2)cc1 (stereo unspecified) returned BH1578 lux ind inactive, Mtb FBA inh 67.3*, GDH-TPI counter-1 24.4, Mtb BioA inh -0.2, Mtb FBA confirm 10.3, GDH-TPI counter-2 -3.1 and GDH-TPI DR 1.57*.
Screening OCc1ccccc1-c1nc(NCC2CC2)nc2ccsc12 returned BH1578 lux ind -0.2, Mtb FBA inh 71.6*, GDH-TPI counter-1 10.2, Mtb BioA inh 0.1, Mtb FBA confirm 63.1* and GDH-TPI counter-2 55.1*.
For COc1ccc(-c2cc(C(=O)NCC3CCCO3)c3ccccc3n2)cc1 (stereo unspecified) the results were BH1578 lux ind inactive, Mtb FBA inh 45.6*, GDH-TPI counter-1 8.5, Mtb FBA confirm 177.5* and GDH-TPI counter-2 172.7*.
`COCC#Cc1cnc2c(c1)C(=O)N([C@H](C)CO)C[C@@H](C)[C@@H](CN(C)C(=O)NC1CCCC1)O2` gave Mtb BioA inh 1.1.
`CCNC(=S)N(CCN(C)C)Cc1cc2cc3c(cc2[nH]c1=O)OCO3` gave BH1578 lux ind 1.2, Mtb FBA inh 43.6*, GDH-TPI counter-1 13.8, Mtb BioA inh -0.4, Mtb FBA confirm 57.9* and GDH-TPI counter-2 42.8*.
Cc1cc(=O)oc2cc(NC(=O)C(CCCN=C(N)N)NC(=O)OCc3ccccc3)ccc12 (stereo unspecified) was read as BH1578 lux ind -0.6, Mtb FBA inh 37.1*, GDH-TPI counter-1 18.4, Mtb BioA inh 0.6, Mtb FBA confirm 38.3* and GDH-TPI counter-2 22.9*.
Screening CC1(C)CC(=O)C2=C(C1)c1c(ccc3ccccc13)NC2c1ccco1 (stereo unspecified) returned BH1578 lux ind inactive, Mtb FBA inh 86.6*, GDH-TPI counter-1 1.1, Mtb BioA inh 3.0, Mtb FBA confirm 103.7* and GDH-TPI counter-2 88.9*.
COC(=O)COc1ccc2c(=O)c(Oc3ccccc3)c(C)oc2c1 was read as BH1578 lux ind -0.3, Mtb FBA inh 0.1, GDH-TPI counter-1 9.6 and Mtb BioA inh -0.2.
Screening COc1ccc(Nc2oc(-c3ccc(Cl)cc3)nc2C#N)cc1 returned BH1578 lux ind inactive, Mtb FBA inh -1.9, GDH-TPI counter-1 28.3 and Mtb BioA inh -0.4.
COCC(=O)Nc1ccc2c(c1)OC[C@H](C)N(Cc1cccnc1)C[C@@H](C)[C@@H](OC)CN(C)C2=O was read as Mtb BioA inh -1.0.
Screening Cc1c(OCC(=O)N[C@@H](Cc2ccccc2)C(=O)O)ccc2c3c(c(=O)oc12)CCC3 returned BH1578 lux ind -0.3, Mtb FBA inh 25.6, GDH-TPI counter-1 11.1 and Mtb BioA inh 2.9.
Screening COc1ccc(-c2c(-c3cc(OC)cc(OC)c3)n(C)c3ccc(-c4cnc(N)nc4)cc23)cc1 returned BH1578 lux ind inactive, Mtb FBA inh 0.2, GDH-TPI counter-1 4.9 and Mtb BioA inh 0.4.
Screening O=C1C=C(Nc2ccccc2C(=O)O)c2ccccc2C1=O returned BH1578 lux ind -0.7, Mtb FBA inh 37.9*, GDH-TPI counter-1 12.1, Mtb BioA inh 1.1, Mtb FBA confirm active and GDH-TPI counter-2 157.1*.
Screening C[C@@H]1CCCCO[C@H](CN(C)CC2CCCCC2)[C@H](C)CN([C@@H](C)CO)C(=O)c2cc(NC(=O)Nc3ccc4c(c3)OCO4)ccc2O1 returned Mtb BioA inh 0.6.
`CCCN1C(=O)c2ccccc2NC1c1ccc(Cl)c(Cl)c1` (stereo unspecified) gave BH1578 lux ind inactive, Mtb FBA inh 59.5*, GDH-TPI counter-1 9.3, Mtb BioA inh 1.0, Mtb FBA confirm 104.2* and GDH-TPI counter-2 107.4*.

Screening data (PubChem BioAssay)
